The record followed here is PubChem BioAssay.

SMILES strings stand for the structures. Results filed as inconclusive are left out. Activity calls are given as the source filed them.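 Rule for the calls, unless noted: active = inhibition above 54%, about 3 SD of non-fluorescent compounds; inactive = the rest.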

Assay [1] in a line: rapamycin-like changes in RPL19A-GFP expression – cell-based, S. cerevisiae, multiplex flow cytometry, primary screen (AID 1862; in the data active = percent of DMSO control GFP below about 86%;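 note: lower values mimic rapamycin by blocking the RPL19A rise seen in DMSO cells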). To be noted: S. cerevisiae RPL19A-GFP strain, flow cytometry fluorescence, 3 h; at 10 µM; stronger effect = lower value.
A short description of assay [2]: TOR pathway GLN3 branch reporter MEP2-GFP changes – S. cerevisiae, multiplex flow cytometry, primary screen (AID 1867;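 active = GFP response, as percent of the DMSO control, above the screen-wide mean plus 3 SD, about 139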;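 note: median GFP channel fluorescence of barcode-gated MEP2-GFP cells measured by flow cytometry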). To be noted: S. cerevisiae MEP2-GFP strain, 3 h, at 10 µM, stronger effect = higher value, 100% means same as DMSO wells. A general note: Flow cytometry measures light scatter and fluorescence of single cells or particles in a stream.
Assay [3] is described as follows: TOR pathway RTG branch CIT2 reporter changes – S. cerevisiae, GFP fusion, multiplex flow cytometry, primary screen (AID 1870;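 active = percent response above a set limit, the screen-wide mean plus 3 SD, cut at about 130% in these data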;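 note: barcoded CIT2-GFP strain pooled with four other GFP strains with rapamycin as positive control; median GFP fluorescence per well over plate mean of DMSO wells so 100% = DMSO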). The conditions noted are these: S. cerevisiae CIT2-GFP expression, 3 h, at 10 µM, stronger effect = higher value.
The nature of assay [4]: TOR pathway LAP4-GFP level changes – S. cerevisiae, multiplex flow cytometry, primary screen (AID 1873;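 active = GFP signal, as percent of the solvent control, above the screen mean plus 3 SD, about 149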). The conditions noted are these: S. cerevisiae LAP4-GFP expression, 3 h, at 10 µM, stronger effect = higher value.
Assay [5] is described as follows: yeast AGP1-GFP level changes, GLN3 branch – cell-based, multiplex flow cytometry, S. cerevisiae, primary screen (AID 1887;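 active = GFP signal above the screen-wide mean plus 3 SD, that is over about 124.5% of the solvent control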;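 note: AGP1-GFP fusion strain of S. cerevisiae within a five-strain barcoded multiplex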). To be noted: 3 h, at 10 µM, stronger effect = higher value.
Assay [6] can be described thus: reduced mouse 2C T cell binding to pMHC/ICAM-1 vesicles – MLPCN validation set, flow cytometry, LFA-1/ICAM-1 modulator project, pilot screen (AID 2523;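 active = response below a set limit, under 55% cells CD8-positive and vesicle-bound, and CD8 cells' 90th-percentile brightness under 279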;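 for vesicle binding response: mean PE anti-B7-1 fluorescence of CD8+ cells relative to row control; 100% = QL9-loaded vesicles with DMSO vehicle in the same plate row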). The conditions noted are these: 2C mouse CD8+ T cells, at 7 µM, stronger effect = lower value; double positive events: measured here: CD8+/vesicle+ event percentage.
The target of assay [7] is Integrin beta-1 (Homo sapiens) + Integrin alpha-4 (Homo sapiens) (UniProt P13612+P05556). The assay is described as follows: alpha4beta1 integrin LIBS antibody binding reduction – U937 cells, HUTS-21 mAb, flow cytometry, validation set, VLA-4 allosteric modulator project, pilot screen (AID 2674;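 active = inhibition above 50%, about 3 SD of the validation set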;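 note: antibody binding induced by the VLA-4 ligand LDV present at three times its Kd; 0% = LDV ligand with antibody and no compound and 100% = antibody without LDV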). To be noted: HUTS-21 LIBS mAb binding, at 6.7 µM, stronger effect = higher value, binding induced by LDV ligand.

Assay [8] in a line: calorie-restriction mimetic ROS inhibitors, yeast – validation compound set, pilot screen (AID 2706;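 active = superoxide response below 65% of plate, a cut near 3 SD across the whole screen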;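 note: yeast exposed to compound for one week at 30 degrees C before staining; 100% = mean of all compound wells on the same plate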). The conditions noted are these: S. cerevisiae aging, superoxide DHE fluorescence; at 10 µM, stronger effect = lower value.
Assay [9] addresses AP-2 complex subunit beta (Homo sapiens) (UniProt P63010). The assay is described as follows: beta-arrestin/AP2 interaction blockers – biochemical, validation set, GST-AP2 beads, flow cytometry, pilot screen (AID 504541).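 Note: AP2 carries R879A mutation and is captured from E. coli lysate; bead-bound FITC arrestin peptide fluorescence measuring arrestin peptide binding to AP2; 0% = DMSO wells and 100% = excess unlabeled arrestin peptide control.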 The conditions noted are these: FITC arrestin peptide, at 10 µM, stronger effect = higher value, AP2 beta2 appendage fragment, R879A mutant.
Assay [10] in a line: cytosolic pH regulators acting via V-ATPase – S. cerevisiae, pHLuorin, HTS validation (AID 504600; in the data active = response above about 15%;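 note: plate controls were DMSO for no effect and reference compound for full effect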). To be noted: V-ATPase proton transport, at 10 µM, stronger effect = higher value.
Assay [11] relates to anti-desmoglein-3 scFv antibody binding to human DSG3. The assay is described as follows: blockers of pathogenic pemphigus antibody–desmoglein-3 binding – biochemical, validation compound set, bead-based, flow cytometry, pilot screen (AID 588368;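 active = binding below the plate cutoff, the plate median minus 3 SD, with a reading above zero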;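 note: signal is the median channel fluorescence of bead-bound GFP antibody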). To be noted: Protein G beads, DSG3-Fc, scFv-GFP binding, at 10 µM, stronger effect = lower value.
The nature of assay [12]: Nile Red efflux blockade in pump-expressing yeast – validation compound set, multiplex, phenotypic, pilot screen (AID 588506;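 active = efflux inhibition above 0.42, the validation set average plus 4 SD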;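 note: Nile Red retained in cells so higher fluorescence means more efflux inhibition; 0 = negative control wells and 1 = enniatin B 25 µM full block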). The conditions noted are these: S. cerevisiae pump-expressing triplex, Nile Red efflux flow cytometry; at 10 µM; stronger effect = higher value; the pumps come from Candida albicans.
The target in assay [13] is ATP-binding cassette sub-family B member 6 (Homo sapiens) (UniProt Q9NP58). The assay is described as follows: blockers of ABCB6-driven porphyrin uptake – K562-ABCB6 cells, flow cytometry, validation set, pilot screen (AID 588550;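 active = inhibition above the screen-wide mean plus 3 SD, about 51%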;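 note: 0% = DMSO wells and 100% = benzethonium chloride 70 µM positive control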). The conditions noted are these: K562-ABCB6 porphyrin accumulation, 1 h, at 10 µM, stronger effect = higher value.
Assay [14] is described as follows: AML differentiation inducers, ER-HoxA9 marrow cells – cell-based, GFP/MAC1 double positive, flow cytometry, validation set, primary screen (AID 588685;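 active = differentiation response of at least 50%, scaled between solvent and reference control, from cells with both markers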;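 note: compound exposure lasts four days before antibody staining and flow analysis; 0% = DMSO wells and 100% = 5 µM fulvestrant positive control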). The conditions noted are these: stronger effect = higher value, normalized: vehicle 0, fulvestrant 100.
Assay [15] concerns the target Beta-adrenergic receptor kinase 1 (Homo sapiens) (UniProt P25098). The assay is described as follows: GRK2 binders displacing RNA aptamer, biochemical, validation, human GRK2, bead flow cytometry (AID 488806;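 active = aptamer binding inhibition above 30%, about 3 SD of noise from non-fluorescent compounds; inactive = inhibition at or below 30%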). To be noted: bead-bound GRK2, FAM-aptamer displacement, at 10 µM, stronger effect = higher value.
In assay [16] the target is Beta-2 adrenergic receptor (Homo sapiens) (UniProt P07550). Briefly: agonist-induced loss of surface beta2AR – cell-based, FAP fluorogen, flow cytometry, validation set, pilot screen (AID 504459;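 active = percent response above 42, roughly 3 SD of non-fluorescent test compounds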;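 note: agonist-driven loss of surface beta2AR via internalization measured by FAP dye flow cytometry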). The conditions noted are these: Am2.2-beta2AR cells, at 10 µM, stronger effect = higher value.
Beta-2 adrenergic receptor (Homo sapiens), sequence (P07550 whole entry, looked up): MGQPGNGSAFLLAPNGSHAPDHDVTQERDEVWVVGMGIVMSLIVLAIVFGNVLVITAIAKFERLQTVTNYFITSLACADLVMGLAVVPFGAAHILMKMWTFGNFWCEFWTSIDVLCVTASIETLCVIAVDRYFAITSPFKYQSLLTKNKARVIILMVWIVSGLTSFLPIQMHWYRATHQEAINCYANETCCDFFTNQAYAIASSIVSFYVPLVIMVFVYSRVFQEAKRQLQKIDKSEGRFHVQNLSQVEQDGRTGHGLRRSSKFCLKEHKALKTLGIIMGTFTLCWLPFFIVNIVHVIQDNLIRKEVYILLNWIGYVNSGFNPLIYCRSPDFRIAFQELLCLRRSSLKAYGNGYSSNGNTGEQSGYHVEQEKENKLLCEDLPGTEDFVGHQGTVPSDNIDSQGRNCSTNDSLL

Beta-adrenergic receptor kinase 1 (Homo sapiens), sequence (P25098 whole entry, looked up): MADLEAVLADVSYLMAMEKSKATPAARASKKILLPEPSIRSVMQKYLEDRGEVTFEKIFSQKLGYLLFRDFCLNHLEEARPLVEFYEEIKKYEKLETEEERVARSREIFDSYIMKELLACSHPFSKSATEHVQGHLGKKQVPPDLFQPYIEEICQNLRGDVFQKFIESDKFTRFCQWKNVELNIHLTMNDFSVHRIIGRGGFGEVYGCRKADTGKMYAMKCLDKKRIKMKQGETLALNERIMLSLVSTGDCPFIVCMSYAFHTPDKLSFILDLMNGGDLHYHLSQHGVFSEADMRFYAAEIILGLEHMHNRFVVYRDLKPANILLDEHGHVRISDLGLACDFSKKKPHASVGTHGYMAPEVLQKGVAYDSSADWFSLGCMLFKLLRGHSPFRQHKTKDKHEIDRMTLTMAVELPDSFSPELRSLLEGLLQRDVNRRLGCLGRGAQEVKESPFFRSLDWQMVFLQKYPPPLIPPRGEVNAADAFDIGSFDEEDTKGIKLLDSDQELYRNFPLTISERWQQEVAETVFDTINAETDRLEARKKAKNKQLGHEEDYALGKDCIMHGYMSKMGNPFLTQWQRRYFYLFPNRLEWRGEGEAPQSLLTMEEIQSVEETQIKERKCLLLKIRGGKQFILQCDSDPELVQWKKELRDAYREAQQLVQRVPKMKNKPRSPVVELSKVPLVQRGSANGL
ATP-binding cassette sub-family B member 6 (Homo sapiens), sequence (Q9NP58 whole entry, looked up): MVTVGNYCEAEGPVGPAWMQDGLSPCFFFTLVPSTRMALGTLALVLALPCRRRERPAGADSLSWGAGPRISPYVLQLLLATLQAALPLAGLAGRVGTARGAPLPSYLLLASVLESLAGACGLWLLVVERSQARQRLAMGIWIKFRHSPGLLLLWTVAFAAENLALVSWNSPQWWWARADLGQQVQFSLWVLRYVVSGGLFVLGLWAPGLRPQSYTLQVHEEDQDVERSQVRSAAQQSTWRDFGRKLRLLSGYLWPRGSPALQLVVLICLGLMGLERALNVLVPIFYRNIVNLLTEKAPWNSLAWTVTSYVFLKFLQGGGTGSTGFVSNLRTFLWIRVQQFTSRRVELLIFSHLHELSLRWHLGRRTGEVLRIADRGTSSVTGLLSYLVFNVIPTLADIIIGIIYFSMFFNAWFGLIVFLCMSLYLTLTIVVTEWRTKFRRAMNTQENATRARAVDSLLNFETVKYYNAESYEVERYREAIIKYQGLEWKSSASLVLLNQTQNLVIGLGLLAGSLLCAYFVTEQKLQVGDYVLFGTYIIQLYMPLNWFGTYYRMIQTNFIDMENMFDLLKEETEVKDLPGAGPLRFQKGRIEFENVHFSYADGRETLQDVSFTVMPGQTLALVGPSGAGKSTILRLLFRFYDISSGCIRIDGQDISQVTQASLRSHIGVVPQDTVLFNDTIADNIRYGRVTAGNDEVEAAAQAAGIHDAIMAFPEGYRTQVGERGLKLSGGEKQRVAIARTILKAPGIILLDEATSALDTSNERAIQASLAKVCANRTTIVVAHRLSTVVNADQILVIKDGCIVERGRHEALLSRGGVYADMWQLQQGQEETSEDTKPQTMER
Integrin beta-1 (Homo sapiens) + Integrin alpha-4 (Homo sapiens), sequence (P05556 whole entry, looked up): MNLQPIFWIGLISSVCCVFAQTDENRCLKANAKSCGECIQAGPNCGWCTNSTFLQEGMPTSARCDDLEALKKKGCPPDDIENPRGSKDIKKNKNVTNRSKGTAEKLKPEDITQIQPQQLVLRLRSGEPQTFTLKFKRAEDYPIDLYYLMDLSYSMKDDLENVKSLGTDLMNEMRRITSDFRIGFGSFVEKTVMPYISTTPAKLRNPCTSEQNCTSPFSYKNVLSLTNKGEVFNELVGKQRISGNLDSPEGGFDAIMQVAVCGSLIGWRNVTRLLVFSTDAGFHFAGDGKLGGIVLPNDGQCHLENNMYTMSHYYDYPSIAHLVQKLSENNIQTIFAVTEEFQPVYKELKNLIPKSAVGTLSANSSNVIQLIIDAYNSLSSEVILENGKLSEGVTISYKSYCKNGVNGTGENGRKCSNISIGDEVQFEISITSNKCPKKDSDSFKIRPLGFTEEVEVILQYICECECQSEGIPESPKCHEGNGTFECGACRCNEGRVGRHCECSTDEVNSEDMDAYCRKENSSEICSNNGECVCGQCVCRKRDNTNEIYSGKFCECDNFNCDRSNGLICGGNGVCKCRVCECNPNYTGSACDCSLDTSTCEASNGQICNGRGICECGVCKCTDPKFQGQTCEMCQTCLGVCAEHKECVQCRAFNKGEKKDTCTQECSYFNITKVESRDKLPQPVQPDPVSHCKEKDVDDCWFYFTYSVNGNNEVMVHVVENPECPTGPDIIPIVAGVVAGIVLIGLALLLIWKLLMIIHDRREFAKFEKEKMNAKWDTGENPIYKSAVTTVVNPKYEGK
Integrin beta-1 (Homo sapiens) + Integrin alpha-4 (Homo sapiens), sequence (P13612 whole entry, looked up): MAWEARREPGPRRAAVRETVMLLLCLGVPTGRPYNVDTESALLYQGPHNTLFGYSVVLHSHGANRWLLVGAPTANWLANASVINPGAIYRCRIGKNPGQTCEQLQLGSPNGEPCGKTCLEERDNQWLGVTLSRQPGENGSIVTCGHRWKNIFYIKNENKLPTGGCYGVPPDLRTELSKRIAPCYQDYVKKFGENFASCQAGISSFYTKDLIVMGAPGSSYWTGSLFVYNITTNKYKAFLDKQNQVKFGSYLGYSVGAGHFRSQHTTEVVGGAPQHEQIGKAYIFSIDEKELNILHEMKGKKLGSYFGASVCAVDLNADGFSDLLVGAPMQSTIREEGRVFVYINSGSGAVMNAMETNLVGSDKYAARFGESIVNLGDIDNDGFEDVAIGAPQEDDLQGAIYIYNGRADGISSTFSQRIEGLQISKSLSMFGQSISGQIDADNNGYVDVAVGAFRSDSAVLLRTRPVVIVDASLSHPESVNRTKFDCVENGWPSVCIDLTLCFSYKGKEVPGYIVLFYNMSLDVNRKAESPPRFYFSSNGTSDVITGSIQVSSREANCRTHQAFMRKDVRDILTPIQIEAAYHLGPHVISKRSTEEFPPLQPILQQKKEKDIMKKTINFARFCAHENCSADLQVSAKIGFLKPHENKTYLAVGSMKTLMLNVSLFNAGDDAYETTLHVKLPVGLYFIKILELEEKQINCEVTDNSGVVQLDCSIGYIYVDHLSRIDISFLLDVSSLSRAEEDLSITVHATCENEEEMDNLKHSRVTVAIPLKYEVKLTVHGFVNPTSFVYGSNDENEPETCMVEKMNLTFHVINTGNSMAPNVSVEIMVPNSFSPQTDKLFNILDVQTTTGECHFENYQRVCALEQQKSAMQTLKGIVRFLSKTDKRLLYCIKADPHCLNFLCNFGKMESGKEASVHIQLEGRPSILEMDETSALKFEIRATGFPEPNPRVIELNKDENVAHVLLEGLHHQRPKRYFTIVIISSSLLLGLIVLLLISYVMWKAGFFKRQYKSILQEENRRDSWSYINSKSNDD
AP-2 complex subunit beta (Homo sapiens), sequence (P63010 whole entry, looked up, the tested form may be a part, one chain of several): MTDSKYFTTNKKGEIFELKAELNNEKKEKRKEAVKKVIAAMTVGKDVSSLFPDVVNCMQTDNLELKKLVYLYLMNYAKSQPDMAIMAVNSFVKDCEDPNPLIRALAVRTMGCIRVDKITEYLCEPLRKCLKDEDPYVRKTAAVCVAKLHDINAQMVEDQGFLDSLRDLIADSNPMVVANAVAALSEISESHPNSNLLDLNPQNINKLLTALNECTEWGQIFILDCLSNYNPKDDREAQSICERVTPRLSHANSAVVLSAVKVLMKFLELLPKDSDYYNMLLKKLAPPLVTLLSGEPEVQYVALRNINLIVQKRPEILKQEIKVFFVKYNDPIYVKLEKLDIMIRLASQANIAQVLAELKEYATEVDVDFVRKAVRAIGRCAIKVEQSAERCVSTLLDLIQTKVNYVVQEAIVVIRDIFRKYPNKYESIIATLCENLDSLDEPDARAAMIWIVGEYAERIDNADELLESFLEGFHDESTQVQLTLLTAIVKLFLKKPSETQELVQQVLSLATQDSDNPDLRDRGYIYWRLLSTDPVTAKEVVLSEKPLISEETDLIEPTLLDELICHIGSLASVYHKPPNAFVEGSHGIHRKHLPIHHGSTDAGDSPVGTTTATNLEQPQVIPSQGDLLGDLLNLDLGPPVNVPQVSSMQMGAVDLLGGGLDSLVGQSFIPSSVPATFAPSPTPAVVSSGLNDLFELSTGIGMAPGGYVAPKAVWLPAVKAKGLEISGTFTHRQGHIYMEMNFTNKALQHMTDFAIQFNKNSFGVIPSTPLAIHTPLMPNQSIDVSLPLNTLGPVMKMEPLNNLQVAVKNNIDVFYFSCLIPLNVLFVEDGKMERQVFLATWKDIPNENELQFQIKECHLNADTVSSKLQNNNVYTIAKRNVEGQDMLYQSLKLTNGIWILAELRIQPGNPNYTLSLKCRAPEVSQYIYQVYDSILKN

Broadly, the inhibition is the change of the read-out against control, counted positive when it falls. Take `CNC[C@H](O)c1ccc(O)c(O)c1`: in assay [1], the percent of DMSO control GFP was 107% (inactive). In addition, the GFP response vs DMSO in assay [2] was 95.9% (inactive); in assay [4] it was 97.4% (inactive). Moreover, the percent response of DMSO control in assay [3] is 107% (inactive). Moreover, in assay [5], the GFP response, % of DMSO was 103% (inactive). For the same compound, the double positive events in assay [6] came to 43.9%. The vesicle binding response in [6] is 162% (inactive). Further, the inhibition was -25.4% (inactive) in [7], 2.4% (inactive) in [9] and 9% (inactive) in assay [13]. Besides, in assay [8], the superoxide response (% of plate) was 108% (inactive). In assay [10], the response is 2.95% (inactive). The binding (% of control) in [11] was 103% (inactive). The efflux inhibition (fraction of control) in assay [12] is -0.24 (inactive). Besides, in assay [14], the differentiation response is -8.27% (inactive).

For the compound `CC(C)(C)NCC(O)c1cc(O)cc(O)c1` (stereo not drawn), the percent of DMSO control GFP in assay [1] was 97.8% (inactive). The figures for the GFP response vs DMSO in assay [2] and in assay [4] were 102% (inactive) and 106% (inactive), respectively. Moreover, the percent response of DMSO control in assay [3] is 95.1% (inactive). Moreover, the GFP response, % of DMSO in assay [5] is 119% (inactive). The same compound showed a double positive events in assay [6] of 61.6%. Also, the vesicle binding response in assay [6] is 190% (inactive). The results for the inhibition in [7], in [9] and in assay [13] were -15.6% (inactive), -13.2% (inactive) and 6% (inactive), respectively. Moreover, the superoxide response (% of plate) in assay [8] is 113% (inactive). For the same compound, the response in assay [10] is -6.14% (inactive). Moreover, the binding (% of control) in [11] was 100% (inactive). In assay [12], the efflux inhibition (fraction of control) was -0.04 (inactive). Further, the differentiation response in [14] is -4.99% (inactive).

As for `CCOc1ccccc1OCCOc1ccc(F)cc1`, in assay [1], the percent of DMSO control GFP is 101% (inactive). Moreover, the GFP response vs DMSO was 98.3% (inactive) in assay [2] and 88.1% (inactive) in assay [4]. Besides, the percent response of DMSO control in assay [3] was 100% (inactive). For the same compound, the GFP response, % of DMSO in [5] was 91.1% (inactive). The compound also showed a double positive events in [6] of 63.4%. Further, in [6], the vesicle binding response was 193% (inactive). For the same compound, the results for the inhibition in [7], in assay [9] and in assay [13] were -30.5% (inactive), 0.71% (inactive) and 1% (inactive), respectively. Also, in assay [15], the aptamer binding inhibition is 0% (inactive). In addition, the response in assay [16] is 7.79% (inactive); in assay [10], -0.31% (inactive). Besides, the binding (% of control) in assay [11] is 104% (inactive). Further, in [12], the efflux inhibition (fraction of control) was 0.24 (inactive). Also, the differentiation response in assay [14] was 12% (inactive).

Regarding `C/C=C/Cn1c(SC)nc2c1c(=O)[nH]c(=O)n2C`, the percent of DMSO control GFP in assay [1] is 102% (inactive). In addition, the GFP response vs DMSO is 101% (inactive) in [2] and 93.3% (inactive) in assay [4]. Further, the percent response of DMSO control in assay [3] is 95.9% (inactive). Besides, the GFP response, % of DMSO in [5] was 93.4% (inactive). The same compound gave a double positive events in [6] of 59%. For the same compound, in [6], the vesicle binding response is 124% (inactive). The figures for the inhibition in [7], in assay [9] and in assay [13] were 3.49% (inactive), 34.4% (inactive) and 0% (inactive), respectively. In addition, in assay [8], the superoxide response (% of plate) is 97.4% (inactive). The aptamer binding inhibition in assay [15] was 0% (inactive). Also, in [10], the response is 1.09% (inactive). Besides, in assay [11], the binding (% of control) was 103% (inactive). Also, the efflux inhibition (fraction of control) in assay [12] is 0.78 (active). The differentiation response in assay [14] is -14.7% (inactive).

On to `CNCCCC12CCC(c3ccccc31)c1ccccc12`, for which the percent of DMSO control GFP in assay [1] is 101% (inactive). Also, the GFP response vs DMSO in assay [2] is 107% (inactive); in assay [4], 95.3% (inactive). Further, the percent response of DMSO control in [3] is 90.8% (inactive). Also, in [5], the GFP response, % of DMSO is 96.7% (inactive). In [6], the double positive events was 66.4%. Further, the vesicle binding response in assay [6] is 234% (inactive). For the same compound, the results for the inhibition in assay [7], in [9] and in assay [13] were 11% (inactive), 3.24% (inactive) and -7% (inactive), respectively. Besides, in assay [15], the aptamer binding inhibition was -11% (inactive). Further, the response in [16] is 28.2% (inactive); in assay [10], 2% (inactive). Moreover, the binding (% of control) in assay [11] is 103% (inactive). In addition, the efflux inhibition (fraction of control) in assay [12] is 0.33 (inactive). Further, the differentiation response in assay [14] is 18.8% (inactive).
